# In the supplement of paper PMC12494721:
# Structures can show the parent of a compound that is named as a salt.
# How the values were obtained:
# Settings in all cases: incubation time: 27 h, anaerobic, 37 °C;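 for the amine columns active = adjusted P below 0.05 in both replicates with a change the same way and a mean fold change under 0.8 or over 1.25; inactive = the rest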
# [1] = test system: Clostridium sporogenes DSM 1664; assay: growth (OD595) fold change vs plate DMSO controls (fold change (ratio)); higher = more growth
# Outline: (§1)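 After 27 h at 37 °C under anaerobic conditions, 96-well cultures in mGAM were shaken and read at 595 nm. The readings were blank-subtracted, corrected for compound background using 20 µM compound solutions in water, and converted to OD with a calibration factor of 5. Growth is defined as the fold change over the median of DMSO controls on each plate. Fold changes above 1.5 were set to NA, and each value is the mean of 2 biological replicates.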
# [2] = test system: Escherichia coli IAI1; assay: as above
# Outline: as §1
# [3] = test system: Klebsiella aerogenes DSM 30053; assay: as above
# Outline: as §1
# [4] = test system: Ruminococcus gnavus DSM 108212; assay: as above
# Outline: as §1
# [5] = test system: Klebsiella aerogenes DSM 30053; assay: fold change of Histamine concentration vs plate DMSO controls (fold change (ratio)); higher = more amine produced, active = hit call of the paper (significant change in both replicates, either direction)
# Outline: (§2)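 Amines were quantified by LC–triple-quadrupole MS in dynamic MRM mode against external calibration curves, with drift correction within each batch. The samples were whole anaerobic mGAM cultures of four gut bacterial strains, grown for 27 h at 37 °C in 80 µL wells and extracted with cold acetonitrile/methanol with 0.1% formic acid, then centrifuged. Values are reported as fold change over DMSO controls on the same plate. The mean of 2 biological replicates is given.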
# [6] = test system: Clostridium sporogenes DSM 1664; assay: fold change of Tryptamine concentration vs plate DMSO controls (fold change (ratio)); higher = more amine produced, active = hit call of the paper (significant change in both replicates, either direction)
# Outline: as §2
# [7] = test system: Ruminococcus gnavus DSM 108212; assay: as above
# Outline: as §2
# [8] = test system: Escherichia coli IAI1; assay: fold change of Putrescine concentration vs plate DMSO controls (fold change (ratio)); higher = more amine produced, active = hit call of the paper (significant change in both replicates, either direction)
# Outline: as §2
# [9] = test system: Klebsiella aerogenes DSM 30053; assay: as above
# Outline: as §2
# [10] = test system: Escherichia coli IAI1; assay: fold change of Cadaverine concentration vs plate DMSO controls (fold change (ratio)); higher = more amine produced, active = hit call of the paper (significant change in both replicates, either direction)
# Outline: as §2
# [11] = test system: Klebsiella aerogenes DSM 30053; assay: as above
# Outline: as §2
# [12] = test system: Ruminococcus gnavus DSM 108212; assay: fold change of 2-Phenylethylamine concentration vs plate DMSO controls (fold change (ratio)); higher = more amine produced, active = hit call of the paper (significant change in both replicates, either direction)
# Outline: as §2
Compound,growth [1],growth [2],growth [3],growth [4],fold change of Histamine concentration [5],fold change of Tryptamine concentration [6],fold change of Tryptamine concentration [7],fold change of Putrescine concentration [8],fold change of Putrescine concentration [9],fold change of Cadaverine concentration [10],fold change of Cadaverine concentration [11],fold change of 2-Phenylethylamine concentration [12]
N[C@@H](CSCCCO)C(=O)O [Fudosteine] (20 µM),0.96,1.05,1.01,1.14,0.977 (inactive),0.939 (inactive),1 (inactive),1.05 (inactive),1.02 (inactive),0.981 (inactive),1.01 (inactive),1.03 (inactive)
CC(C)(C)NC(=O)[C@H]1CC[C@H]2[C@@H]3CC[C@H]4NC(=O)C=C[C@]4(C)[C@H]3CC[C@]12C [Finasteride] (20 µM),1.18,0.998,1.05,1.24,0.977 (inactive),0.973 (inactive),1.06 (inactive),0.983 (inactive),0.982 (inactive),0.913 (inactive),1.01 (inactive),1.12 (inactive)
CC(=O)OC(C)OC(=O)C(C)c1ccc(-c2ccccc2)c(F)c1 (stereo not given) [Flurbiprofen axetil] (20 µM),1.11,1.03,0.976,0.996,1.01 (inactive),1.04 (inactive),1.07 (inactive),1.04 (inactive),1 (inactive),1.07 (inactive),0.987 (inactive),1.04 (inactive)
C#C[C@]1(O)CC[C@H]2[C@@H]3CCC4=CC(=O)CC[C@@H]4[C@H]3CC[C@@]21C [Norethindrone] (20 µM),1.09,0.973,1,1.22,1.11 (inactive),1.01 (inactive),1.03 (inactive),0.962 (inactive),1.03 (inactive),0.98 (inactive),0.989 (inactive),1.04 (inactive)
COc1c(O[C@@H]2O[C@H](CO)[C@@H](O)[C@H](O)[C@H]2O)cc2c(c1OC)-c1ccc(SC)c(=O)cc1[C@@H](NC(C)=O)CC2 [Thiocolchicoside] (20 µM),0.996,1,0.975,0.686,1.1 (inactive),1.01 (inactive),1.02 (inactive),1.01 (inactive),1.02 (inactive),1 (inactive),0.991 (inactive),1.01 (inactive)
O=C(Cn1cnnn1)N[C@@H]1C(=O)N2C(C(=O)O)=C(CSc3nncs3)CS[C@H]12 [Ceftezole] (20 µM),0,0.855,1.05,0.188,0.895 (inactive),0.0131 (active),0.114 (active),0.749 (inactive),0.967 (inactive),1.61 (inactive),1.04 (inactive),0.105 (active)
CCC(=O)O[C@@H](O[P@](=O)(CCCCc1ccccc1)CC(=O)N1C[C@H](C2CCCCC2)C[C@H]1C(=O)O)C(C)C [Fosinopril] (20 µM),1.01,1.09,1.05,1.08,1.06 (inactive),0.979 (inactive),1.05 (inactive),1.3 (inactive),1.01 (inactive),0.939 (inactive),1 (inactive),1.08 (inactive)
COc1ccc([C@@H]2CC(=O)c3c(O)cc(O[C@@H]4O[C@H](CO[C@@H]5O[C@@H](C)[C@H](O)[C@@H](O)[C@H]5O)[C@@H](O)[C@H](O)[C@H]4O)cc3O2)cc1O [Hesperidin] (20 µM),1.12,1.05,1.06,0.984,0.921 (inactive),1.26 (active),1.01 (inactive),1.01 (inactive),0.934 (inactive),0.986 (inactive),1.02 (inactive),0.982 (inactive)
CCCCCOC(=O)Nc1nc(=O)n([C@@H]2O[C@H](C)[C@@H](O)[C@H]2O)cc1F [Capecitabine] (20 µM),1.12,0.991,1.07,0.98,0.921 (inactive),0.982 (inactive),1.03 (inactive),0.993 (inactive),0.99 (inactive),1.01 (inactive),1 (inactive),1.06 (inactive)
CN(C)CCOC(c1ccccc1)c1ccccc1 [Diphenhydramine hydrochloride] (20 µM),0.881,0.994,0.974,1.25,1 (inactive),1.05 (inactive),0.945 (inactive),0.962 (inactive),0.996 (inactive),0.98 (inactive),0.985 (inactive),0.914 (inactive)
CCN(CC)CC#CCOC(=O)C(O)(c1ccccc1)C1CCCCC1 (stereo not given) [Oxybutynin chloride] (20 µM),1.01,0.971,1,0.917,1.01 (inactive),1.01 (inactive),0.977 (inactive),1.01 (inactive),1.02 (inactive),0.909 (inactive),1.01 (inactive),1.01 (inactive)
Cc1cc(C#N)cc(C)c1Oc1nc(Nc2ccc(C#N)cc2)nc(N)c1Br [Etravirine] (20 µM),1.06,1.01,1.13,1.03,1.01 (inactive),1.03 (inactive),0.995 (inactive),1.03 (inactive),1 (inactive),1.04 (inactive),0.981 (inactive),1.03 (inactive)
O=S(=O)([O-])NC1CCCCC1.[Na+] [Sodium cyclamate] (50 µM),1.01,1.02,0.974,1.03,1.04 (inactive),1.01 (inactive),1.01 (inactive),1.03 (inactive),1.02 (inactive),1.05 (inactive),1 (inactive),1.02 (inactive)
Oc1c(Cl)cc(Cl)c(Cl)c1Cc1c(O)c(Cl)cc(Cl)c1Cl (20 µM),0,0.939,1.02,0,1.06 (inactive),0.00872 (active),0.0717 (active),1.06 (inactive),1.01 (inactive),1.37 (active),1.02 (inactive),0.0513 (active)
Cc1c(NC(=O)c2cccnc2)c(=O)n(-c2ccccc2)n1C [Nifenazone] (20 µM),0.595,0.988,1.03,0.857,0.926 (inactive),0.135 (active),1.02 (inactive),0.723 (active),0.978 (inactive),0.865 (inactive),1 (inactive),1.03 (inactive)
C[C@@H](O)[C@H]1C(=O)N2C(C(=O)O)=C(S[C@@H]3CN[C@H](CNS(N)(=O)=O)C3)[C@H](C)[C@H]12 [Doripenem monohydrate] (20 µM),0,0.00243,0.281,0.0314,0.193 (active),0.0168 (active),0.0858 (active),0.954 (inactive),0.467 (active),2.1 (active),1.08 (inactive),0.0567 (active)
CC(C(=O)O)c1ccc(N2CC=CC2)c(Cl)c1 (stereo not given) [Pirprofen] (20 µM),1.03,1.01,0.978,0.973,1.04 (inactive),0.987 (inactive),1.06 (inactive),1.04 (inactive),0.957 (inactive),0.95 (inactive),0.981 (inactive),1.15 (inactive)
CCCCC(C)(O)C/C=C/[C@H]1[C@H](O)CC(=O)[C@@H]1CCCCCCC(=O)OC (mixture of isomers) [Misoprostol] (20 µM),1.14,0.994,1.03,1.19,1.04 (inactive),0.979 (inactive),0.987 (inactive),0.988 (inactive),1.02 (inactive),0.994 (inactive),0.995 (inactive),0.945 (inactive)
CC(C)OC(=O)C(C(=O)OC(C)C)=C1SC=CS1 [Malotilate] (20 µM),1.09,1.07,1.08,1.16,0.94 (inactive),0.958 (inactive),0.956 (inactive),1.07 (inactive),1.04 (inactive),0.949 (inactive),1.02 (inactive),0.88 (inactive)
O=C(O)c1cc(/N=N/c2ccc(S(=O)(=O)Nc3ccccn3)cc2)ccc1O [Sulfasalazine] (20 µM),0.986,1,1.05,0.978,0.971 (inactive),1.01 (inactive),1 (inactive),0.913 (inactive),0.995 (inactive),1.01 (inactive),1.01 (inactive),0.954 (inactive)
CC(=O)CC(c1ccccc1)c1c(O)c2ccccc2oc1=O (stereo not given) (20 µM),1.05,0.981,1,1.15,1.01 (inactive),0.979 (inactive),0.984 (inactive),1.01 (inactive),1 (inactive),0.995 (inactive),0.99 (inactive),0.99 (inactive)
CN1CCC(=C2c3ccccc3CC(=O)c3sccc32)CC1 [Ketotifen fumarate] (20 µM),1,0.988,1.07,1,0.935 (inactive),1.02 (inactive),0.991 (inactive),0.966 (inactive),0.996 (inactive),1.01 (inactive),1.01 (inactive),0.968 (inactive)
CCOc1ccccc1OC(c1ccccc1)C1CNCCO1 (stereo not given) [Reboxetine mesylate] (20 µM),1.03,1.16,1.07,1.08,1.01 (inactive),0.997 (inactive),1.04 (inactive),1.03 (inactive),1.01 (inactive),0.926 (inactive),1 (inactive),1.03 (inactive)
CC(=O)OCC(=O)[C@@]1(O)CC[C@H]2[C@@H]3CCC4=CC(=O)CC[C@]4(C)[C@@]3(F)[C@@H](O)C[C@@]21C [Fludrocortisone acetate] (20 µM),0.949,1.09,1.03,1.06,1.01 (inactive),1 (inactive),1.01 (inactive),1.09 (inactive),1 (inactive),1.02 (inactive),1 (inactive),0.966 (inactive)
C#C[C@]1(O)CC[C@H]2[C@@H]3[C@H](C)CC4=C(CCC(=O)C4)[C@H]3CC[C@@]21C [Tibolone] (20 µM),1.01,0.989,1.04,0.931,1.03 (inactive),1.05 (inactive),1.04 (inactive),1.03 (inactive),1.02 (inactive),0.994 (inactive),1.01 (inactive),1.02 (inactive)
